PNC inhibitor – blocks assembly of the perinucleolar compartment | 140,000 compounds, 3.1% hits | activity change (PNC), negative = inhibition, % at 10 µM | PC3M PTB-GFP, PNC prevalence imaging, 16 h; active compounds read low;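 active means readout at or below -70, meaning at least 70% loss of cells showing the perinucleolar compartment, a nuclear body marking cancer cells; inconclusive means readout between -30 and a set limit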
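Read-out is percentage of cells bearing a perinucleolar compartment, from automated 20x imaging of fixed, Hoechst-stained PC3M PTB-GFP cells. Cells were seeded 4 h, then exposed 16 h to compound (23 nl of library stock) in duplicate plates.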
ALDH1A1 inh – inhibitors of human aldehyde dehydrogenase 1A1; Purified ALDH1A1, NADH fluorescence, propionaldehyde substrate; Potency, µM (doses to about 75.3 µM), usual class: inhibitors; 220,000 compounds, 7.3% hits; P00352
Target sequence (P00352 whole entry, looked up): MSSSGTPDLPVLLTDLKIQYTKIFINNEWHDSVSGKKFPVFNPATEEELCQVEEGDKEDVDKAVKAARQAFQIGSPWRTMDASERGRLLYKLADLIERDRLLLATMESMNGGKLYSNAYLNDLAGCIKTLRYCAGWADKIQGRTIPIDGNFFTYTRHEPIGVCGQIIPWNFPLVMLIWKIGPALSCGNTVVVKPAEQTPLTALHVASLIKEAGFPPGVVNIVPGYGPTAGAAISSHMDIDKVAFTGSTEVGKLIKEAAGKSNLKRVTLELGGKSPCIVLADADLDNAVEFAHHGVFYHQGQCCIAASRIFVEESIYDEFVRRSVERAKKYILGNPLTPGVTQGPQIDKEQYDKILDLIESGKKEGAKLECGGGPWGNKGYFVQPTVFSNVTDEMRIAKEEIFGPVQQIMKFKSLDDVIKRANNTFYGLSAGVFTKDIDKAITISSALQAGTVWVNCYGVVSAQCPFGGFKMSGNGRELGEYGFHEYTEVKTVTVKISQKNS
HPGD block – HPGD (human) dehydrogenase inhibition | AID 894 | 150,000 compounds, 4.3% hits | P15428 | purified HPGD, NADH fluorescence kinetic, PGE2 substrate | Potency, µM, actives largely listed as inhibitors
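20 nM HPGD preincubated 15 min at room temperature with compound in 50 mM Tris-HCl pH 8, 0.01% Tween 20. Started with 1 mM NAD+ and 30 uM prostaglandin E2; NADH fluorescence (360/450 nm) read 5 times over 30-s intervals, last minus first.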
JMJD2E inh – JMJD2E (human) inhibition. JMJD2E catalytic domain, FDH-coupled NADH fluorescence (FDH is formaldehyde dehydrogenase). B2RXH2. 230,000 compounds, 1.6% hits. Potency, µM (series often up to 57.1 µM), hits mostly inhibitors; further: nearly all actives have a fitted effect of over 50% in size
Each line names hits and unclear results; the compound was inactive in the other large screens. Hits are enriched below; roughly 11% of the tested compounds scored in any of these assays. Unless noted, the call rests on the fitted dose curve; in most records, active means well fitted inhibition curve with a large enough effect (not every such curve was filed as active); inconclusive means small, poorly fitted or top-dose-only effect, or another doubt; inactive means no such curve, though single readings can be large or run the other way.

O=C(OCC(=O)N1CCc2ccccc21)c1ccc[nH]c1=O	none (no result: PNC inhibitor, HPGD block)
CCCC(C)c1nnc(NC(=O)CN2C(=O)c3ccccc3C2=O)s1 (configuration not stated)	ALDH1A1 inh 28.2µM (no result: PNC inhibitor, HPGD block)
CC(=O)O[C@@H]1[C@@]2(C)O[C@H]2CC[C@]23O[C@H]2[C@H](OC3=O)C2=C(C)C(=O)O[C@@]21O	ALDH1A1 inh 28.2µM
COc1ccc(N2C(=O)CSC23C(=O)N2c4c(cccc43)C(C)=CC2(C)C)cc1 (configuration not stated)	none
Cc1ccc(OCc2nnc(SCC(=O)O)n2N)cc1	none
O=C1c2ccccc2C(=O)N1CSc1ncccn1	none
O=C(CSc1nnc2c(Cl)cc(Cl)cn12)N1CCN(c2ccc(F)cc2)CC1	none
CO[C@@H]1COC(=O)[C@H]2CCCN2C(=O)[C@@H](C)COC(=O)CCC[C@H]1C	none (no result: PNC inhibitor, HPGD block, JMJD2E inh)
O=C(NS(=O)(=O)c1ccccc1)c1ccccc1F	PNC inhibitor -122, HPGD block inconclusive
N#Cc1ccccc1Cn1c(=O)n(Cc2ccc(C(=O)NCc3ccco3)cc2)c(=O)c2sccc21	ALDH1A1 inh 25µM, JMJD2E inh inconclusive
COc1ccccc1C(=O)NC(=S)Nc1ccc(N2CCCC2)cc1	none
O=S1(=O)CCN2C=Nc3sc4c(c3C2=N1)CCCC4	ALDH1A1 inh 8.9µM
O=C(CSc1nnc(COc2cccc3cccnc23)o1)N1CCc2ccccc21	PNC inhibitor inconclusive, ALDH1A1 inh 14.1µM
COc1ccccc1N(O)C1CC(=O)N(c2ccc(F)cc2)C1=O (configuration not stated)	ALDH1A1 inh 1.3µM, HPGD block 22µM, JMJD2E inh inconclusive
N#Cc1cc(-c2cccc(Cl)c2)c[nH]c1=O	PNC inhibitor -91.7, JMJD2E inh inconclusive
Cn1cc(CNC(=O)/C=C/c2ccc(Cl)cc2)cn1	none
C[C@H]1C(O)[C@@]23CCC4C5(C=[N+](CCO)C[C@]4(C)CCC5)C2C[C@@H]1C3 (some centres not stated)	none (no result: PNC inhibitor)
O=C(COC(=O)c1ccc2c(c1)OCO2)Nc1ncc(Cl)cc1Cl	PNC inhibitor inconclusive, JMJD2E inh inconclusive
O=C(Nc1cccc(Cl)c1N1CCOCC1)c1cccnc1Cl	none (no result: PNC inhibitor, ALDH1A1 inh, HPGD block)
COc1ccccc1C(=O)NCc1ccc(-c2nc3ccccc3s2)cc1	PNC inhibitor inconclusive, ALDH1A1 inh inconclusive, HPGD block 18µM, JMJD2E inh inconclusive
O=C(CSc1nnc(CN2CCOCC2)n1-c1ccccc1)Nc1ccc(Cl)cc1	ALDH1A1 inh 22µM
CCc1ccc(-c2csc(-c3c[nH]c4ccccc34)n2)cc1	HPGD block inconclusive
COc1ccccc1-c1cc(NCc2cccc(C)c2)ncn1	none (no result: PNC inhibitor, HPGD block, JMJD2E inh)
CC1CCN(C(=O)c2ccc(-n3cnnn3)cc2)CC1	ALDH1A1 inh inconclusive, HPGD block 17.8µM
CC(C)(C)C(=O)NC1CCN(S(C)(=O)=O)CC1	PNC inhibitor -100
O=C(CSc1nnc(-c2ccco2)c(-c2ccco2)n1)c1ccccc1	none (no result: PNC inhibitor, HPGD block)
COc1ccc(CC(=O)N2CC(C)CC(C)C2)cc1 (configuration not stated)	ALDH1A1 inh inconclusive, HPGD block 28.2µM
COCC(C)n1c(SCC(=O)N2CCCCC2)nc2ccccc2c1=O (configuration not stated)	ALDH1A1 inh inconclusive
CC(C)(C)C(=O)OCc1nc(-c2ccc(F)cc2)cs1	none (no result: PNC inhibitor, ALDH1A1 inh, HPGD block)
S=C(Nc1ccc(Cl)cc1)NC1CCN(Cc2ccccc2)CC1	ALDH1A1 inh 4µM
O=C(N/N=C1\C(=O)c2cccc3cccc1c23)c1ccc(O)cc1	ALDH1A1 inh 10µM (no result: PNC inhibitor, HPGD block)
C=C[C@H]1CCC=C2C(=O)CCC[C@@H]21	none (no result: PNC inhibitor)
Cc1cc(C(=O)NC(=S)Nc2ccccc2N2CCOCC2)ccc1[N+](=O)[O-]	ALDH1A1 inh 10µM
CCC(C)c1ccc(NC(=S)NC2CCN(Cc3ccccc3)CC2)cc1 (configuration not stated)	PNC inhibitor inconclusive, ALDH1A1 inh 7.1µM
CC(C)NCc1cc(Br)ccc1OCc1ccccc1	none (no result: PNC inhibitor, HPGD block)
CC(C)Oc1cccc(C(=O)NC(=S)Nc2ccc(N3CCN(C)CC3)cc2)c1	ALDH1A1 inh inconclusive (no result: PNC inhibitor, HPGD block)
CC(C)(C)NCC(=O)c1c[nH]c2ccccc12	ALDH1A1 inh 18µM
CN1CCN(CC(=O)Nc2nc(-c3c[nH]c4ccccc34)cs2)CC1	ALDH1A1 inh inconclusive (no result: PNC inhibitor, HPGD block)
O=C(CCN1CCOCC1)Nc1ccc(F)cc1F	none (no result: PNC inhibitor, JMJD2E inh)
Cc1ccc(CN(C)C(=O)c2cc(COc3ccc(F)cc3Cl)on2)o1	ALDH1A1 inh 7.1µM (no result: PNC inhibitor, HPGD block)
N#Cc1cc(-c2ccccc2)cnc1Cl	ALDH1A1 inh 3.5µM
CCN(CC)S(=O)(=O)c1ccc(NS(=O)(=O)c2ccc(F)cc2)cc1	ALDH1A1 inh 13µM
Nc1ccc(Cl)cc1Cl	none (no result: PNC inhibitor, JMJD2E inh)
Cc1c(NC(=O)Nc2ccc(Cl)c(Cl)c2)c(=O)n(-c2ccccc2)n1C	PNC inhibitor inconclusive
Cc1nc(NCCc2ccc(S(N)(=O)=O)cc2)c2c(C)c(C)sc2n1	PNC inhibitor inconclusive

Assay outcomes deposited in PubChem BioAssay by National Center for Advancing Translational Sciences (NCATS).
